Results: PubChem BioAssay (NCI)
This is part of a sample that, as a whole, favours compounds with a hit. Of some 79,000 tested, about 15% had one in any assay. Active and inactive are the calls of the source. No stated cut-off is given here; in the data, active means growth inhibition above about 70%; inactive means the rest.

Legend:
[1] = NCI Yeast Anticancer Drug Screen. Data for the rad52 strain (AID 147);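 further: 0% = growth of vehicle-treated control cultures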; conditions: S. cerevisiae rad52 mutant growth inhibition, stronger effect = higher value
How it was run: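 DNA repair-defective yeast; compound exposure; growth scored against vehicle controls.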

[2] = NCI Yeast Anticancer Drug Screen. Data for the wt1 strain (AID 149);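 further: 0% = growth of vehicle-treated wt1 cultures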; conditions: S. cerevisiae wt1 strain (SPY 50644) growth inhibition, stronger effect = higher value
How it was run: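 Growth inhibition read against vehicle controls after compound exposure of the wt1 yeast strain.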

[3] = NCI Yeast Anticancer Drug Screen. Data for the rad50EPP+ strain (AID 151);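 further: 0% = growth of vehicle-treated control cultures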; conditions: S. cerevisiae rad50 mutant strain, stronger effect = higher value
How it was run: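 rad50EPP+ yeast treated with test compounds. Readout: growth vs vehicle control.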

[4] = NCI Yeast Anticancer Drug Screen. Data for the mgt1 strain (AID 153); conditions: S. cerevisiae mgt1 mutant growth inhibition, stronger effect = higher value
How it was run: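 Growth inhibition relative to vehicle controls was scored for the mgt1 yeast strain after compound exposure.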

[5] = NCI Yeast Anticancer Drug Screen. Data for the rad50 strain (AID 155);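 further: 0% = growth of vehicle-only cultures of the same strain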; conditions: S. cerevisiae rad50 strain growth inhibition, stronger effect = higher value
How it was run: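 Readout: growth inhibition relative to vehicle-treated cultures. Compound exposure was carried out in a genetically defined yeast strain deficient in DNA damage repair.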

[6] = NCI Yeast Anticancer Drug Screen. Data for the mec2-1 strain (AID 157); conditions: S. cerevisiae mec2-1 strain, stronger effect = higher value
How it was run: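 Growth inhibition is read against vehicle-treated controls after compound exposure of the mec2-1 yeast strain, which is defective in DNA damage repair or cell cycle control.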

[7] = NCI Yeast Anticancer Drug Screen. Data for the rad14 strain (AID 159);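 further: 0% = growth of vehicle-treated control cultures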; conditions: S. cerevisiae rad14 strain growth inhibition, stronger effect = higher value
How it was run: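 Growth inhibition vs vehicle controls; genetically altered yeast strain (DNA damage repair defect) treated with test compounds.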

[8] = NCI Yeast Anticancer Drug Screen. Data for the sgs1 mgt1 strain (AID 161);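 further: 0% = growth of cultures given vehicle only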; conditions: S. cerevisiae sgs1 mgt1 strain, stronger effect = higher value
How it was run: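 Percent growth inhibition was derived by comparing compound-exposed mutant yeast with vehicle-exposed cultures. The strain carries alterations in DNA damage repair.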

[9] = NCI Yeast Anticancer Drug Screen. Data for the CLN2oe strain (AID 163);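 further: 0% = growth of vehicle-only control cultures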; conditions: S. cerevisiae CLN2oe strain, stronger effect = higher value
How it was run: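 Compound-treated yeast; growth vs vehicle ctrl = % inhibition. Genetically altered strain (cell-cycle control).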

[10] = NCI Yeast Anticancer Drug Screen. Data for the cln2 rad14 strain (AID 165);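 further: 0% = growth equal to vehicle treated cultures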; conditions: S. cerevisiae cln2 rad14 strain, stronger effect = higher value
How it was run: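 Growth inhibition, relative to vehicle-treated controls, is the read-out. The test organism is a yeast strain with defined genetic alterations, cln2 rad14.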

[11] = NCI Yeast Anticancer Drug Screen. Data for the bub3 strain (AID 167); conditions: S. cerevisiae bub3 mutant strain, stronger effect = higher value
How it was run: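 Readout: yeast growth inhibition, expressed relative to vehicle-only wells. The test organism is a mutant strain from a panel with lesions in DNA repair or checkpoint genes.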

[12] = NCI Yeast Anticancer Drug Screen. Data for the wt2 strain (AID 169);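 further: 0% = growth of vehicle-treated yeast cultures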; conditions: S. cerevisiae wt2 strain growth inhibition, stronger effect = higher value
How it was run: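 Compound exposure of yeast; growth compared with vehicle controls; inhibition reported.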

[13] = NCI Yeast Anticancer Drug Screen. Data for the mlh1 strain (AID 171);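 further: 0% = growth of vehicle-treated control cultures of the same strain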; conditions: S. cerevisiae mlh1 strain growth inhibition, stronger effect = higher value
How it was run: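 Compounds are applied to a genetically altered yeast strain, and its growth is compared with that of vehicle-treated cultures to give percent inhibition.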

[14] = NCI Yeast Anticancer Drug Screen. Data for the sgs1 strain (AID 173);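 further: 0% = growth of vehicle-only control cultures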; conditions: S. cerevisiae sgs1 mutant, stronger effect = higher value
How it was run: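 Compounds applied to genetically altered yeast; growth compared with vehicle-treated cultures to give % inhibition.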

[15] = NCI Yeast Anticancer Drug Screen. Data for the mlh1 rad18 strain (AID 175); conditions: S. cerevisiae mlh1 rad18 strain growth inhibition, stronger effect = higher value
How it was run: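 Cells of a genetically altered yeast strain, deficient in DNA damage repair, were treated with compound. Their growth was then compared with that of vehicle-treated cultures to give inhibition.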

[16] = NCI Yeast Anticancer Drug Screen. Data for the rad18 strain (AID 177); conditions: S. cerevisiae rad18 mutant growth inhibition, stronger effect = higher value
How it was run: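 Compounds are applied to a repair-deficient yeast strain, and growth is compared with that of vehicle-treated cultures to give percent inhibition.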

[17] = at 5.0 µM (retest, dose inferred, filed as 0.5)
[18] = at 50.0 µM (retest, dose inferred, filed as 5.0)

Measured: growth inhibition

CCOC(=O)/C(=C\c1ccc(F)cc1)C(C)=O
active: [1]; at 33.0 µM 94% | [1]; at 100.0 µM 98% | [2]; at 33.0 µM 93% | [2]; at 100.0 µM 98% | [3]; at 33.0 µM 93% | [3]; at 100.0 µM 98% | [4]; at 11.0 µM 77% | [4]; at 33.0 µM 96% | [4]; at 100.0 µM 99% | [5]; at 11.0 µM 72% | [5]; at 33.0 µM 95% | [5]; [18] 97% | [5]; at 50.0 µM 91.8% | [5]; at 100.0 µM 97% | [6]; at 11.0 µM 74% | [6]; at 33.0 µM 95% | [6]; [18] 98% | [6]; at 50.0 µM 93.8% | [6]; at 100.0 µM 97% | [7]; at 33.0 µM 95% | [7]; at 100.0 µM 97% | [8]; [18] 97% | [8]; at 50.0 µM 93% | [9]; at 33.0 µM 96% | [9]; at 100.0 µM 98% | [10]; [18] 93% | [10]; at 50.0 µM 89% | [11]; at 11.0 µM 91% | [11]; at 33.0 µM 97% | [11]; [18] 97% | [11]; at 50.0 µM 92.1% | [11]; at 100.0 µM 98% | [12]; at 33.0 µM 95% | [12]; at 100.0 µM 98% | [13]; at 11.0 µM 88% | [13]; at 33.0 µM 97% | [13]; at 100.0 µM 97% | [14]; at 11.0 µM 72% | [14]; at 33.0 µM 97% | [14]; at 100.0 µM 98% | [15]; [18] 97% | [15]; at 50.0 µM 91.9% | [16]; at 11.0 µM 77% | [16]; at 33.0 µM 94% | [16]; at 100.0 µM 97%
inactive: [1]; at 1.2 µM -43% | [1]; at 3.7 µM -17% | [1]; at 11.0 µM 57% | [2]; at 1.2 µM -17% | [2]; at 3.7 µM 4% | [2]; at 11.0 µM 48% | [3]; at 1.2 µM 8% | [3]; at 3.7 µM 30% | [3]; at 11.0 µM 68% | [4]; at 1.2 µM -19% | [4]; at 3.7 µM 6% | [5]; at 1.2 µM -7% | [5]; at 3.7 µM 19% | [5]; [17] 30% | [6]; at 1.2 µM -43% | [6]; at 3.7 µM -3% | [6]; [17] 0% | [7]; at 1.2 µM -11% | [7]; at 3.7 µM -4% | [7]; at 11.0 µM 61% | [8]; [17] 21% | [9]; at 1.2 µM 6% | [9]; at 3.7 µM 4% | [9]; at 11.0 µM 67% | [10]; [17] 9% | [11]; at 1.2 µM 9% | [11]; at 3.7 µM 37% | [11]; [17] 48% | [12]; at 1.2 µM -35% | [12]; at 3.7 µM -17% | [12]; at 11.0 µM 62% | [13]; at 1.2 µM 2% | [13]; at 3.7 µM 42% | [14]; at 1.2 µM -2% | [14]; at 3.7 µM 22% | [15]; [17] 6% | [16]; at 1.2 µM -34% | [16]; at 3.7 µM 14%

Clc1nc(Cl)nc(Nc2cccc3ccccc23)n1
inactive: [1]; at 1.2 µM 13% | [1]; at 3.7 µM 32% | [1]; at 11.0 µM 64% | [2]; at 1.2 µM 6% | [2]; at 3.7 µM 14% | [2]; at 11.0 µM 36% | [3]; at 1.2 µM 21% | [3]; at 3.7 µM 50% | [3]; at 11.0 µM 49% | [4]; at 1.2 µM 18% | [4]; at 3.7 µM 26% | [4]; at 11.0 µM 54% | [5]; at 1.2 µM 4% | [5]; at 3.7 µM 21% | [5]; [17] 29% | [5]; at 11.0 µM 52% | [6]; at 1.2 µM 23% | [6]; at 3.7 µM 42% | [6]; [17] 10% | [6]; at 11.0 µM 58% | [7]; at 1.2 µM -4% | [7]; at 3.7 µM 15% | [7]; at 11.0 µM 48% | [8]; [17] 19% | [8]; [18] 39% | [9]; at 1.2 µM 26% | [9]; at 3.7 µM 31% | [9]; at 11.0 µM 51% | [10]; [17] 44% | [11]; at 1.2 µM 33% | [11]; at 3.7 µM 45% | [11]; [17] 64%
active: [1]; at 33.0 µM 93% | [1]; at 100.0 µM 98% | [2]; at 33.0 µM 88% | [2]; at 100.0 µM 98% | [3]; at 33.0 µM 85% | [3]; at 100.0 µM 95% | [4]; at 33.0 µM 95% | [4]; at 100.0 µM 98% | [5]; at 33.0 µM 93% | [5]; [18] 92% | [5]; at 50.0 µM 86.9% | [5]; at 100.0 µM 97% | [6]; at 33.0 µM 97% | [6]; [18] 96% | [6]; at 50.0 µM 90% | [6]; at 100.0 µM 98% | [7]; at 33.0 µM 95% | [7]; at 100.0 µM 98% | [8]; at 50.0 µM 86.7% | [9]; at 33.0 µM 94% | [9]; at 100.0 µM 99% | [10]; [18] 95% | [10]; at 50.0 µM 71.4% | [11]; at 11.0 µM 80% | [11]; at 33.0 µM 96% | [11]; [18] 97% | [11]; at 50.0 µM 86.2% | [11]; at 100.0 µM 99%
